# Laboratory results: PubChem BioAssay (NCI)
# Several values for one entry are separate records, joined by “and”; a condition that tells them apart may be missing. Equal values may be shown once. About 83,000 compounds went through this panel and 20% of them were active in at least one assay; those are over-represented in the sample as a whole.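 Method: cells in 96-well plates; compound added at one concentration; 48 h incubation; percent growth measured; values under 10 scored active.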 Activity calls are given as the source filed them.
# Tests used:
# Test in all cases: NCI-60 one-dose screen, 48 h (100 = growth as untreated, 0 = no growth, -100 = all killed)
# HT29 colon = conditions: 10 µM
# SNB-75 CNS = conditions: 10 µM
# SNB-19 CNS = conditions: 10 µM
# U251 CNS = conditions: 10 µM
# PC-3 prostate = conditions: 10 µM
# SK-MEL-5 melanoma = conditions: 10 µM
# UACC-62 melanoma = conditions: 10 µM unless noted
# LOX IMVI melanoma = conditions: 10 µM
# SK-MEL-28 melanoma = conditions: 10 µM
# SK-MEL-2 melanoma = conditions: 10 µM
# EKVX NSCLC = conditions: 10 µM
# SN12C renal = conditions: 10 µM
# UO-31 renal = conditions: 10 µM
# TK-10 renal = conditions: 10 µM unless noted
# ACHN renal = conditions: 10 µM
# CAKI-1 renal = conditions: 10 µM
# HL-60(TB) leukemia = conditions: 10 µM
# CCRF-CEM leukemia = conditions: 10 µM
# A498 renal = conditions: 10 µM
Structure (SMILES),growth (HT29 colon),growth (SNB-75 CNS),growth (SNB-19 CNS),growth (U251 CNS),growth (PC-3 prostate),growth (SK-MEL-5 melanoma),growth (UACC-62 melanoma),growth (LOX IMVI melanoma),growth (SK-MEL-28 melanoma),growth (SK-MEL-2 melanoma),growth (EKVX NSCLC),growth (SN12C renal),growth (UO-31 renal),growth (TK-10 renal),growth (ACHN renal),growth (CAKI-1 renal),growth (HL-60(TB) leukemia),growth (CCRF-CEM leukemia),growth (A498 renal)
C=NCC#N,83.6% (inactive) and 103% (inactive),91.4% (inactive) and 88.2% (inactive),102% (inactive) and 108% (inactive),102% (inactive) and 107% (inactive),96.3% (inactive) and 122% (inactive),106% (inactive) and 102% (inactive),107% (inactive) and 104% (inactive),102% (inactive) and 111% (inactive),123% (inactive) and 108% (inactive),96.9% (inactive) and 82.2% (inactive),115% (inactive),99.9% (inactive) and 99.6% (inactive),87.1% (inactive) and 91.8% (inactive),100% (inactive) and 90% (inactive),96.7% (inactive) and 105% (inactive),98.1% (inactive) and 115% (inactive),99.1% (inactive) and 112% (inactive),118% (inactive),–
N#CCc1ccccc1,114% (inactive),105% (inactive),98.6% (inactive),95.8% (inactive),96.9% (inactive),99.4% (inactive),102% (inactive),94.1% (inactive),106% (inactive),99.9% (inactive),–,99.6% (inactive),93% (inactive),108% (inactive),108% (inactive),104% (inactive),–,97.3% (inactive),–
COS(=O)(=O)c1ccccc1,110% (inactive),95.2% (inactive),110% (inactive),96.4% (inactive),102% (inactive),108% (inactive),102% (inactive),102% (inactive),113% (inactive),101% (inactive),112% (inactive),112% (inactive),89.5% (inactive),104% (inactive),101% (inactive),104% (inactive),–,99.7% (inactive),–
CCOP(=O)(OCC)C(O)c1ccccc1Cl (centres undefined),105% (inactive),98.5% (inactive),105% (inactive),99.5% (inactive),98.3% (inactive),103% (inactive),108% (inactive),97.9% (inactive),114% (inactive),93% (inactive),–,106% (inactive),90.5% (inactive),–,96.8% (inactive),101% (inactive),106% (inactive),93.9% (inactive),103% (inactive)
C/C(=C\c1ccc(Cl)c(Cl)c1)[N+](=O)[O-],-52.3% (active) and 102% (inactive),90.3% (inactive),87.4% (inactive) and 103% (inactive),-23.9% (active) and 87.8% (inactive),-35% (active) and 85.2% (inactive),84.5% (inactive) and 101% (inactive),13.5% (inactive) and 92.4% (inactive),-75.1% (active) and 90.1% (inactive),-24.5% (active) and 103% (inactive),18.1% (inactive) and 95.5% (inactive),94.6% (inactive),-43.4% (active) and 101% (inactive),-84.4% (active) and 97.6% (inactive),4.82% (active) and 91.4% (inactive),-70.7% (active) and 105% (inactive),121% (inactive),–,8.59% (active) and 85.4% (inactive),–
COc1cc2c3cc1Oc1c(OC)c(OC)cc4c1C(Cc1ccc(cc1)Oc1cc(ccc1O)CC3N(C)CC2)N(C)CC4 (centres undefined),–,–,–,–,–,–,-16.8% [100 µM] (active) and -81.7% [100 µM] (active),–,–,–,–,–,–,48% [100 µM] (inactive) and -100% [100 µM] (active),–,–,–,–,–
S=C=NCCc1ccccc1,31.9% (inactive),54.2% (inactive),54.3% (inactive),46.5% (inactive),64.2% (inactive),-28.2% (active),55% (inactive),32.2% (inactive),–,104% (inactive),127% (inactive),68.4% (inactive),51.3% (inactive),78.9% (inactive),72% (inactive),69.4% (inactive),–,16.7% (inactive),–
O=[N+]([O-])/C=C\c1ccc2c(c1)OCO2,58.2% (inactive),–,102% (inactive),71.1% (inactive),83% (inactive),94.3% (inactive),82.5% (inactive),18.9% (inactive),–,115% (inactive),96.9% (inactive),94.2% (inactive),64.5% (inactive),87.1% (inactive),90.4% (inactive),86.6% (inactive),106% (inactive),92.5% (inactive),–
Cc1cc(C)c(C[N+](C)(C)C)c(C)c1C,3.52% (active),8.87% (active),16.1% (inactive),1.76% (active),14.3% (inactive),5.57% (active),–,-28.2% (active),-9.07% (active),-19.5% (active),–,0.359% (active),4.54% (active),–,6.7% (active),5.45% (active),–,-2.18% (active),–
Cc1ccc(NC(=O)CBr)cc1,115% (inactive),97.1% (inactive),96.8% (inactive),–,96.4% (inactive),96.4% (inactive),86.8% (inactive),49.8% (inactive),102% (inactive),110% (inactive),–,95.7% (inactive),86.1% (inactive),110% (inactive),108% (inactive),104% (inactive),–,23.8% (inactive),99.3% (inactive)
Oc1c(I)cc(I)cc1I,107% (inactive),87.9% (inactive),96.3% (inactive),106% (inactive),93.1% (inactive),98.1% (inactive),102% (inactive),–,101% (inactive),101% (inactive),108% (inactive),97.2% (inactive),–,103% (inactive),103% (inactive),109% (inactive),–,94.5% (inactive),–
O=C1C=Cc2ccccc2C1=O,112% (inactive),–,72.7% (inactive),74.2% (inactive),72.9% (inactive),31.3% (inactive),100% (inactive),90% (inactive),53.2% (inactive),55.3% (inactive),82.6% (inactive),92.1% (inactive),50.3% (inactive),87.9% (inactive),46.5% (inactive),86.2% (inactive),–,74.1% (inactive),–
O=C(CBr)Nc1ccccc1,103% (inactive),100% (inactive),94.9% (inactive),91.6% (inactive),95.2% (inactive),97.3% (inactive),99.6% (inactive),9.08% (active),113% (inactive),97% (inactive),111% (inactive),91% (inactive),84.9% (inactive),87.4% (inactive),104% (inactive),106% (inactive),96.1% (inactive),14.7% (inactive),–
COc1cc(/C=C/[N+](=O)[O-])cc(Br)c1OC,–,19.5% (inactive),49% (inactive),-21.2% (active),31.1% (inactive),24.5% (inactive),-5.62% (active),-100% (active),-19.8% (active),–,103% (inactive),28.7% (inactive),-1.36% (active),-38.1% (active),60.7% (inactive),61.3% (inactive),0.838% (active),6.59% (active),–
